Active and inactive are the calls of the source.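 Rule for the calls: active = clear inhibition seen at one or more tested concentrations; inactive = basal response, no inhibition.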

In PubChem BioAssay AID492989 (National Center for Advancing Translational Sciences (NCATS), 2010) one finds outcome and Potency data, which are given here for 25 compounds.

In this assay the target is Tyrosyl-DNA phosphodiesterase 1 (Homo sapiens) (UniProt Q9NUW8). The assay is described as follows: Gel-Based Assay for Inhibitors of Tyrosyl-DNA Phosphodiesterase (TDP1). Conditions: recombinant TDP1, 32P-DNA substrate gel cleavage. The text has this: Assay Overview: Human tyrosyl-DNA phosphodiesterase I (Tdp1) is a rational anticancer target because this enzyme is involved in the repair of DNA lesions created by the trapping of human DNA topoisomerase I (Top1) following treatment by anticancer agents such as camptothecins. Recombinant Tdp1 was expressed and purified from E. coli in the laboratory (Anthony et al, Nucleic Acids Research, 2007, Vol. 35, 4474-4484). See below for assay protocol. NIH Molecular Libraries Probe Production Network [MLPCN] NIH Chemical Genomics Center [NCGC] Assay Provider: Yves Pommier and Christophe Marchand, National Cancer Institute
Tyrosyl-DNA phosphodiesterase 1 (Homo sapiens), sequence (Q9NUW8 whole entry, looked up): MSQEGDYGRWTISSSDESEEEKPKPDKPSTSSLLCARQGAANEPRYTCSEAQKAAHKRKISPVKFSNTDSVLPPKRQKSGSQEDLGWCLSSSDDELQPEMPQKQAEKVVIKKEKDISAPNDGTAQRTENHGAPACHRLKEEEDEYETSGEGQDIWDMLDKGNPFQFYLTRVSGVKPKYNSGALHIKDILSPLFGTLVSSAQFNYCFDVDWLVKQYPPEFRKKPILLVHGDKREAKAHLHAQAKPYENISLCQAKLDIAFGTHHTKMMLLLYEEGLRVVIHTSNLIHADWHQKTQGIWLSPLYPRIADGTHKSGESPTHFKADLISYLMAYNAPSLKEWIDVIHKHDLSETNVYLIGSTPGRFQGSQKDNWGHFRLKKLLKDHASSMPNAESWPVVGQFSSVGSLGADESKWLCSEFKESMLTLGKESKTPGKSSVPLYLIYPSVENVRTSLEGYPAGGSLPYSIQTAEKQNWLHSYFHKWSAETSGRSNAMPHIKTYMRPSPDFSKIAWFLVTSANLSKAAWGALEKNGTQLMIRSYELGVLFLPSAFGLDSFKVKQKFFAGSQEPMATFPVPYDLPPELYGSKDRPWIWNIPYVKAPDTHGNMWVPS
5'-32P-labeled DNA substrate (1 nmol/L; N14Y; 5'-GATCTAAAAGACTT-pY-3') was incubated with 0.2 nmol/L recombinant Tdp1 in the absence or presence of inhibitor for 15 min at room temperature in an assay buffer containing 1X PBS, pH 7.4, 80 mmol/L KCl and 0.01% Tween-20. Reactions were terminated by the addition of 1 volume of gel loading buffer [99.5% (v/v) formamide, 5 mmol/L EDTA, 0.01% (w/v) xylene cyanol, and 0.01% (w/v) bromophenol blue]. Samples were subjected to a 16% denaturing PAGE and gels were exposed after drying to a PhosphorImager screen (GE Healthcare). Gel images were scanned using a Typhoon 8600 (GE Healthcare) and densitometric analyses were performed using the ImageQuant software (GE Healthcare).
Take `CCc1cccc(Nc2nn3c(=O)c4ccccc4nc3s2)c1`: the outcome was inactive.
Turning to `CN(C)c1ccc2c(=O)n3nc(Nc4ccc5c(c4)CCC5)sc3nc2c1`, the result was inactive.
Turning to `O=c1c2ccccc2nc2sc(Nc3ccc(Br)cc3)nn12`, the result was inactive.
`CC(C)(C)NS(=O)(=O)c1cccc(Nc2nn3c(=O)c4ccccc4nc3s2)c1`: the Potency is 34 µM (active).
In the case of `O=c1c2ccc([N+](=O)[O-])cc2nc2sc(Nc3ccc4c(c3)CCC4)nn12`, the Potency was 37 µM (active).
Same read-out and setting: the same measure for `CC(C)N1Cc2ccc(Nc3nn4c(=O)c5ccccc5nc4s3)cc2C1`: 22 µM (active).
Turning to `O=c1c2ccccc2nc2sc(Nc3ccccc3)nn12`, the Potency is 100 µM (active).
On to `COc1ccc2c(=O)n3nc(Nc4ccc5c(c4)CCC5)sc3nc2c1`, for which the Potency was 11 µM (active).
In the case of `CN(c1ccc2c(c1)CCC2)c1nn2c(=O)c3ccccc3nc2s1`, the result was inactive.
Regarding `O=c1c2ccccc2nc2sc(Nc3ccc4c(c3)CCC4)nn12`, the Potency is 2.5 µM (active).
The same measure, in the same setting: the same measure for `O=c1c2ccccc2nc2sc(Nc3ccc4c(c3)CNC4)nn12`: 100 µM (active); for `O=c1c2ccccc2nc2sc(Nc3ccc4c(c3)OCO4)nn12`: 12 µM (active).
For the compound `O=c1c2ccccc2nc2sc(Nc3cccc(C(F)(F)F)c3)nn12`, the outcome was inactive.
Regarding `Cc1cccc(Nc2nn3c(=O)c4ccccc4nc3s2)c1`, the Potency was 10 µM (active).
As for `O=c1c2ccccc2nc2sc(Nc3ccc(F)cc3)nn12`, the result was inactive.
As for `Cc1ccc(Nc2nn3c(=O)c4ccccc4nc3s2)cc1C`, the Potency is 10 µM (active).
Take `COc1cccc(Nc2nn3c(=O)c4ccccc4nc3s2)c1`: the Potency is 100 µM (active).
On the same count and under the same terms, the same measure for `O=c1c2ccc(C(F)(F)F)cc2nc2sc(Nc3ccc4c(c3)CCC4)nn12`: 12 µM (active); for `O=c1c2ccccc2nc2sc(Nc3cccc(-c4ccncc4)c3)nn12`: 11 µM (active).
Turning to `CN1CCN(c2cccc(Nc3nn4c(=O)c5ccccc5nc4s3)c2)CC1`, the result was inactive.
On the same count and under the same terms, the same measure for `Nc1ccc2c(=O)n3nc(Nc4ccc5c(c4)CCC5)sc3nc2c1`: “inactive”.
`O=c1c2ccccc2nc2sc(Nc3cccc(Cl)c3)nn12`: the Potency is 7.4 µM (active).
The same measure, in the same setting: the same measure for `O=c1c2ccccc2nc2sc(Nc3cccc4ccccc34)nn12`: 14 µM (active); for `O=c1c2ccc(Br)cc2nc2sc(Nc3ccc4c(c3)CCC4)nn12`: 1.1 µM (active).
Take `O=c1c2ccccc2nc2sc(Nc3cccc(Br)c3)nn12`: the outcome was inactive.
